Most compounds without a hit are left out; they make up all but 10% or so of the library.
GPT2 inhibitor – Primary qHTS assay for inhibitors of Glutamate pyruvate transaminase 2 (GPT2); Alanine aminotransferase 2 (Homo sapiens), Q8TD30; Recombinant GPT2, coupled pyruvate oxidase/HRP Amplex Red fluorescence; Potency, µM (titrated, usually from 57.7 µM), without a hit: at the top dose activity change, negative = inhibition, most hits filed as inhibitors; 100,000 compounds, 0.25% hits; AID 1671188, 2021; further: nearly all actives have a fitted effect of over 60% in size
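Fluorescence of coupled pyruvate oxidase/HRP/Amplex Red system (50uM Amplex, 30 min, dark) reports pyruvate formed by GPT2. Enzyme reaction: 10ng/uL GPT2, 2mM L-alanine, 250uM a-KG, 30 min room temperature, pH 7.5; 50uM AOA control.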
Luciferase inh – Firefly luciferase inhibition profiling of diverse chemical library using quantitative high-throughput screening. Luciferin 4-monooxygenase (Photinus pyralis), P08659. purified P. pyralis luciferase, luminescence, biochemical. Potency, µM (titrated, usually from 115 µM), usual class: inhibitors. 76,000 compounds, 2.5% hits; further: nearly all actives have a fitted effect of over 65% in size
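Inhibitors were tested against purified firefly luciferase in a biochemical, low-substrate format (both substrates at 10uM) and luminescence measured with a CCD imager.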
HEK cytotox – Cytotoxic Profiling in HEK 293 Cell Line of Diverse Libraries Using Quantitative High-Throughput Screening; HEK 293 viability, ATP luminescence (CellTiter-Glo), 48-72 h; Potency, µM (doses to about 115 µM), for inactives: top-dose activity change, negative = cytotoxicity, hits mostly inhibitors; 94,000 compounds, 6.6% hits; AID 1345083, 2018; further: nearly all actives have a fitted effect of over 60% in size
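Read-out: CellTiter-Glo ATP luminescence. Cells: HEK 293, 250 cells/well. Exposure: 48 or 72 hr, 37 degree Celsius.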
NPR1 antag – Natriuretic polypeptide receptor (hNpr1) antagonism - Primary qHTS; HEK293 hNpr1 GloSensor cGMP, ANP-stimulated luminescence; Potency, µM (titrated, usually from 46.3 µM), inactives show at the highest dose activity change, negative = inhibition, actives largely listed as inhibitors; Atrial natriuretic peptide receptor 1 (Homo sapiens), P16066; 76,000 compounds, 1.6% hits; calls by dose curve; further: nearly all actives have a fitted effect of over 60% in size
Target sequence (P16066 whole entry, looked up): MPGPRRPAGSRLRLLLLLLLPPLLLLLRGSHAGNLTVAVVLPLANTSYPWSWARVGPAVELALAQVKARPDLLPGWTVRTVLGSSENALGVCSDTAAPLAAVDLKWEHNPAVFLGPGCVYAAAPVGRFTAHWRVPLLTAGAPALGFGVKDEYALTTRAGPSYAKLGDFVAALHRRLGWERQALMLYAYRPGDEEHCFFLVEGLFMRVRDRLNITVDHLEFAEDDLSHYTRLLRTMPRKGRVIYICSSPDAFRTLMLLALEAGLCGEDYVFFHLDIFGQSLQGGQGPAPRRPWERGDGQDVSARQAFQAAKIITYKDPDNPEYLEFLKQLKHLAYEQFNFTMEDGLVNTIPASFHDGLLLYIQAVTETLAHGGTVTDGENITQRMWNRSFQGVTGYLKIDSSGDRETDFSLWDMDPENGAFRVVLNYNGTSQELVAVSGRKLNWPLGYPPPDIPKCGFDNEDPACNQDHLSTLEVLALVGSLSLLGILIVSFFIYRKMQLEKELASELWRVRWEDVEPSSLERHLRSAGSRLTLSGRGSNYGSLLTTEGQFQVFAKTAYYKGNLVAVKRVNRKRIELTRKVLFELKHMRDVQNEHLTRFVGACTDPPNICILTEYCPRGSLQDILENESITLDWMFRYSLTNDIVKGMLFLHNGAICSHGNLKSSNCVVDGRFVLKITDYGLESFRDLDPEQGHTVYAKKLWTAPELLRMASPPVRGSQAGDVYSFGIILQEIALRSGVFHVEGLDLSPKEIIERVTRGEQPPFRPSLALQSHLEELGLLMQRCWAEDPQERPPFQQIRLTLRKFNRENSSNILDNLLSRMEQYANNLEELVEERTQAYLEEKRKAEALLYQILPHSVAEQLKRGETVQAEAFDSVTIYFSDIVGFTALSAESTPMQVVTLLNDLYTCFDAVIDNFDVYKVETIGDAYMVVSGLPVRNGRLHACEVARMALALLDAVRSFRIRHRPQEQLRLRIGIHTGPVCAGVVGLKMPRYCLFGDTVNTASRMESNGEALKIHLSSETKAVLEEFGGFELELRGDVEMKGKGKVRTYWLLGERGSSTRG
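HEK293 cells stably expressing human Npr1 and cGMP GloSensor pGS-40F, loaded 2 h with 2% GloSensor reagent, given compound 30 min at room temperature. Luminescence read before and 20 min after 0.1 nM hNppA.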
3T3 cytotox – Cytotoxic Profiling in NIH 3T3 Cell Line of Diverse Libraries Using Quantitative High-Throughput Screening; AID 1345082, 2018; 94,000 compounds, 4.3% hits; Potency, µM (highest dose often 96.7 µM), inactives show top-dose activity change, negative = cytotoxicity, hits mostly inhibitors; NIH 3T3 viability, CellTiter-Glo ATP luminescence, 48-72 h; further: nearly all actives have a fitted effect of over 55% in size
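Cells were seeded at 400 per well, treated with pin-transferred compound, and kept 48 or 72 hr at 37 °C before CellTiter-Glo addition and luminescence imaging of cellular ATP.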
Numbers without * were called inactive; i = inactive; u = inconclusive; x = no result shown; ! = not confirmed by another sample; [ ] = remark or other dose. Unless noted, the call rests on the fitted dose curve; in most records, active means well fitted curve in the direction sought with a large enough effect; inconclusive means small, poorly fitted or top-dose-only effect, or another doubt; inactive means no such curve, though single readings can be large; an effect the other way counts as inactive or inconclusive. On the % scale 0 is the no-effect control and ±100 the full control effect; potency means the concentration at half of the fitted maximal effect.

SMILES	GPT2 inhibitor	Luciferase inh	HEK cytotox	NPR1 antag	3T3 cytotox
O=C(Nc1cc(C2CC2)nn1-c1ccccc1)c1ccccc1F	i	x	u	x	u
O=C(C1CCCC1)N1CCCC(C(=O)N2CCCC2c2nc3ccncc3[nH]2)C1 (stereo not given)	-1%	x	-12%	x	-11%
O=C(NC1CCCC1)N1CCc2nc(C3CC3)nc(-c3ccc(Cl)cc3)c2C1	i	x	u	x	u
COc1ccccc1-c1ccc2ncc(Nc3cccc(O)c3)n2n1	i	u	u	1%[70.6 µM]	u
Cn1ccnc1C(=O)N1CCC(Cc2ccc(CCC(=O)N3CCCC3)cc2)CC1	-5%	x	40µM*	x	u
COc1ccc(-c2cc(C(=O)N3CCN(c4ncccn4)CC3)c3cnn(C)c3n2)cc1	x	x	40µM*	x	u
COc1cccc(-c2ccc(CN3CCCC(NC(=O)c4ccc(Cl)cc4)C3)cc2)c1 (stereo not given)	4%	x	u	x	u
COc1ccc(-c2ccc(C(=O)NCCCc3ccccc3)cc2)nn1	x	x	-23%[172 µM]	x	u
COc1cccc(C(=O)Nc2cc(-c3ccncc3)nn2C)c1	i	x	u	x	u
Cc1cc(Cl)ccc1S(=O)(=O)N1CCCC(Cn2c(C)nc3cccnc32)C1 (stereo not given)	i	i	20µM*	u	11µM*
Cc1nnc(-c2cc(-c3ccsc3)ccn2)n1-c1ccccc1	i	i	u	-8%[70.6 µM]	u
COc1ccc(-c2cc(C[C@@H]3CC[C@H](O)[C@@H](CNCc4cccc(OC)c4)O3)no2)cc1	-2%	u	u	u	u
O[C@@H]1C[C@@H](c2nc(-c3ccc4c(c3)OCO4)no2)N(Cc2ccccn2)C1	-18%[88.5 µM]	45µM*	u	-1%[70.6 µM]	-17%[174 µM]
c1ccc(C2CCN(c3ccc4nnc(-c5ccccn5)n4n3)CC2)cc1	-11%[88.5 µM]	i	63µM*	-4%[70.6 µM]	32µM*
Cc1cc(C)c2[nH]c(C(=O)N(C)Cc3ccc4nsnc4c3)c(C)c2c1	-7%[11.5 µM]	i	u	4%	u
CC(C)N(C)C(=O)Cn1ncc(N(C)CCc2ccccc2)cc1=O	1%	i	-3%	0%	-16%
O=C(C1CCCC1)N1CCC2(C1)C(=O)N(CCc1ccccc1)c1ccccc12 (stereo not given)	2%	i	40µM*!	-3%	u
CC(C)CCN1CCC2(C1)C(=NC1CCCC1)NC(=O)N2c1cccnc1 (stereo not given)	-7%	x	-10%	x	32µM*
O=C(Nc1ccc(Cl)cc1)N1CCn2c(nn(-c3ccc([N+](=O)[O-])cc3)c2=O)C1	i	u	u	u	u
CC(=O)N1CCC(N2CC[C@@H](CO)N(C)c3nc(C)ccc3C2)CC1	-3%[88.5 µM]	i	79µM*	5%[70.6 µM]	45µM*
COc1cccc(CNC(=O)c2ccc3nnc(-c4ccccc4OC)n3c2)c1	-2%	x	2%	x	-24%
CC1CCCN(c2ncnc3c2CN(c2cccnc2)C(=O)CN3C)C1 (stereo not given)	-19%	i	-24%	9%	-17%
CN1[C@H](C(=O)O)C[C@H](C(=O)NCCCO)[C@@H]1c1ccccc1F	-9%	i	0%	7%	-4%
C#CCN[C@H]1C[C@@H]2c3[nH]c4ccccc4c3C[C@@H](C(=O)OC)N2[C@H](c2ccc(F)cc2)C1	1%[88.5 µM]	i	28µM*	-2%[70.6 µM]	u
O=C1OC(CN2CCOCC2)CN1/N=C/c1ccc([N+](=O)[O-])o1 (stereo not given)	i	x	x	x	x
SMILES	GPT2 inhibitor	Luciferase inh	HEK cytotox	NPR1 antag	3T3 cytotox
CCc1cccc(NC(=O)C2CCN(C(=O)c3nnn4c3COC(c3ccc(C)cc3)C4)CC2)c1 (stereo not given)	i	35µM*	10µM*	-14%	22µM*
Fc1ccccc1-c1nnc([C@H]2CCN(Cc3cccc(Cl)c3)C2)o1	i	i	u	0%[70.6 µM]	-15%[138 µM]
Cn1ccc(NC(=O)c2ccc3c(c2)NC(C)(COc2ccccc2)CO3)n1 (stereo not given)	-22%[88.5 µM]	u	100µM*	u	u
O=C(NCc1ccc(F)cc1)C1CCc2sc(C(=O)N3CCCC3)cc2C1 (stereo not given)	i	i	50µM*	-2%	u
CC(C)CNc1ccc2c(n1)C(C)(C(=O)Nc1ccn(C)n1)CN(Cc1ccccc1)C2 (stereo not given)	i	i	u	0%[70.6 µM]	u
O=C(CCCc1c[nH]c2ccccc12)NCC(=O)N1CCCCCCNC(=O)CC1c1ccccc1 (stereo not given)	i	i	u	0%	u
CSc1cccc(NC(=O)N[C@H]2CCN(C(=O)CC(C)(C)C)[C@@H]2C(=O)N[C@H](Cc2ccccc2)C(N)=O)c1	4%	i	-5%	4%	-18%
OC[C@@H]1CNC[C@H]1C1CCN(Cc2cccc(Cl)c2F)CC1	i	i	u	-5%	u
N[C@@H](CC(=O)N1CCn2c(nnc2C(F)(F)F)C1)Cc1[nH]nc2c(F)c(F)ccc12	-2%	x	x	x	x
COc1ccccc1-c1cccc(C(=O)N2CCC[C@H]2C(=O)NCc2ccccc2)c1	i	x	u	x	-32%
CCCc1noc(-c2cccn3c(CNC(=O)c4cc(F)ccc4Cl)nnc23)n1	i	i	u	-1%	-16%
Fc1cccc(-c2cnc(Nc3cnccn3)c3c2CCO3)c1	-4%[88.5 µM]	u	100µM*	0%[70.6 µM]	u
CN(c1ccccc1)c1cc(=O)c2ccnc(N3CCN(c4ccccn4)CC3)c2o1	u	i	35µM*	-13%[70.6 µM]	u
Cc1nc(-c2ccccc2)n(CC(=O)Nc2cccc(Cl)c2)c(=O)c1CCO	i	i	25µM*	u	u
Cc1ccccc1C(=O)N1CCCC2(C1)Nc1cccnc1NC2=NC1CCCC1 (stereo not given)	u	i	3%	-2%	i
Cc1noc([C@@H]2C[C@H](NC(=O)Nc3cccc(F)c3)CN2C)n1	-10%[88.5 µM]	i	-20%[172 µM]	3%[70.6 µM]	u
CCN(CC1CCN(C2CCN(C)CC2)CC1)C(=O)c1ccc(-c2ccccc2)cc1	-12%	i	22µM*	7%	28µM*

High-throughput results from PubChem.
